Bioassay records (PubChem BioAssay)
Only some compounds are listed: those with a hit (about 6.6% of all), similar ones and a draw of the others.
BoNT-F LC inh = blocks Botulinum neurotoxin F light chain protease | hit rate 0.22% among 360,000 | Multiplex microsphere protease cleavage assay, flow cytometry | inhibition, % at 10 µM; in the data active = inhibition above about 35%, passing the limit was not always enough; inconclusive = no clear call, values can overlap the other calls; note: plate controls were buffer without enzyme for full effect and enzyme alone for no effect
BoNT-A LC inh2 = inhibitors of Botulinum neurotoxin A light chain protease. multiplex microsphere protease substrate cleavage, flow cytometry. inhibition, % at 10 µM. hit rate 0.17% among 360,000. AID 588499; note: plate controls were buffer without enzyme for full effect and enzyme alone for no effect
FBA Mtb inh = Mtb fructose-bisphosphate aldolase inhibition; purified M. tuberculosis FBA, fluorescence read-out; AID 588726; hit rate 2.3% among 360,000; inhibition, % at 1 µM; in the data active = inhibition above about 27%;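 note: 0% = vehicle and 100% = reference inhibitor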
GDH-TPI counter-1 = GDH-TPI coupled enzyme inhibition counter-screen | GDH-TPI coupled enzyme counterscreen, NADH absorbance | inhibition, % at 4.8 µM | hit rate 1.2% among 360,000; in the data active = inhibition above about 30%;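 note: 0% = DMSO wells and 100% = wells lacking the enzyme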
Autofluor counter = flagged as autofluorescent in microsphere protease counterscreen | compound autofluorescence counterscreen, microsphere flow cytometry; stronger effect = higher value | fluorescence intensity (no concentration beside the values) | hit rate 3.1% among 360,000 | AID 624483; in the data active = fluorescence intensity above about 16000; inconclusive = no clear call, values can overlap the other calls
Anthrax LF inh2 = inhibitors of Bacillus anthracis lethal factor protease | hit rate 0.12% among 360,000 | multiplex microsphere protease cleavage assay, LF | inhibition, % at 10 µM | AID 588501 | P15917; note: plate controls were buffer without enzyme for full effect and enzyme alone for no effect
Target sequence (P15917 whole entry, looked up): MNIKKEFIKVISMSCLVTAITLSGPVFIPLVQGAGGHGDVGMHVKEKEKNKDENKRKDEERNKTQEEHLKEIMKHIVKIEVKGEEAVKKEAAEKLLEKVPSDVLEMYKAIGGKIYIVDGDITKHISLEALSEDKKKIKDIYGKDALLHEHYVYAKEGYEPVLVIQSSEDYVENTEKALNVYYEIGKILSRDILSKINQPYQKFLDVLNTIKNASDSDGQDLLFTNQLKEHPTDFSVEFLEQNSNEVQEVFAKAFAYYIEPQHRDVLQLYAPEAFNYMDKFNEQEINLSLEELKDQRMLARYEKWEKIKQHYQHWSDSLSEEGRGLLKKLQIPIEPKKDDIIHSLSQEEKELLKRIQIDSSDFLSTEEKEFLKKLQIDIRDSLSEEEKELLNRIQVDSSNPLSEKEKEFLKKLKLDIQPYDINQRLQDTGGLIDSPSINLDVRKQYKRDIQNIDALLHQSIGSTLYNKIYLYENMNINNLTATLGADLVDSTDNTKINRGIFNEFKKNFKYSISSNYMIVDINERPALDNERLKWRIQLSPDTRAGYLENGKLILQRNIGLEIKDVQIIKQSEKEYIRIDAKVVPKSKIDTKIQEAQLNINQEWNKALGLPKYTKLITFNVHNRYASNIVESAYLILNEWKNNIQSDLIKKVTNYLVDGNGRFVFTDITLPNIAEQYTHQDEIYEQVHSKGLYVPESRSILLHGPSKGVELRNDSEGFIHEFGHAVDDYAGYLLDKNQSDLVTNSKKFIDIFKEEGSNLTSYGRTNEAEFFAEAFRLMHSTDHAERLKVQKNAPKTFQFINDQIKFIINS
Mtb FBA confirm = confirmation of M. tuberculosis fructose-bisphosphate aldolase inhibitors; shares compounds with FBA Mtb inh; inhibition, % at 1 µM; hit rate 78% among 5,600; purified M. tuberculosis FBA, fluorescence read-out; in the data active = inhibition above about 27%;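 note: 0% = vehicle wells and 100% = reference inhibitor wells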
GDH-TPI counter-2 = inhibits GDH-TPI coupling enzymes, flagging Mtb FBA hits; shares compounds with FBA Mtb inh; GDH-TPI coupled enzyme counterscreen, fluorescence; inhibition, % at 1 µM; hit rate 81% among 5,600; AID 652141; in the data active = inhibition above about 10%
* hit, by the source's call. Cut-off read from the data, not from the text of the source, unless noted: active = inhibition above about 30%; inconclusive = no clear call, values can overlap the other calls; inactive = below that.

Cc1cccc(C)c1NC(=O)CN(C)C(=O)C(c1ccccc1)c1ccccc1 was read as BoNT-F LC inh -2, BoNT-A LC inh2 0, FBA Mtb inh -7, GDH-TPI counter-1 3, Autofluor counter 2586 and Anthrax LF inh2 0.
Cc1c(OCc2ccc(C(=O)O)o2)ccc2c3c(c(=O)oc12)CCC3 was read as BoNT-F LC inh -5, BoNT-A LC inh2 0, FBA Mtb inh 72*, GDH-TPI counter-1 12, Autofluor counter 5874, Anthrax LF inh2 -5, Mtb FBA confirm 28* and GDH-TPI counter-2 25*.
Screening Cc1ccc(SCc2nc3ccccc3n2CC(=O)Nc2ccccc2)cc1 returned BoNT-F LC inh 13, BoNT-A LC inh2 2, FBA Mtb inh 0, GDH-TPI counter-1 5, Autofluor counter 10066 and Anthrax LF inh2 3.
For Cc1nn(Cc2cccc(C(=O)O)c2)c(C)c1[N+](=O)[O-] the results were BoNT-F LC inh -2, BoNT-A LC inh2 0, FBA Mtb inh 1, GDH-TPI counter-1 -7, Autofluor counter 4372 and Anthrax LF inh2 -3.
CCc1c(C)c2ccc(OCC(=O)OC)cc2oc1=O was read as BoNT-F LC inh -10, BoNT-A LC inh2 inconclusive, FBA Mtb inh 70*, GDH-TPI counter-1 17, Autofluor counter 17530*, Anthrax LF inh2 -5, Mtb FBA confirm 61* and GDH-TPI counter-2 48*.
For CCN(C[C@H]1N[C@@](CC)(C(=O)OC)[C@H]2C(=O)N(Cc3ccccc3)C(=O)[C@@H]12)C(=O)NC(C)C the results were BoNT-F LC inh 4, BoNT-A LC inh2 0, FBA Mtb inh 1, GDH-TPI counter-1 5, Autofluor counter 2847 and Anthrax LF inh2 2.
COc1ccc(Cn2c(N)c(C(=O)NCc3ccco3)c3nc4ccccc4nc32)cc1OC was read as BoNT-F LC inh 6, BoNT-A LC inh2 4, FBA Mtb inh 3, GDH-TPI counter-1 18, Autofluor counter 3665 and Anthrax LF inh2 5.
`Cc1cc2c(c(=O)n1CC1CCCO1)C(c1ccco1)C(C#N)=C(N)O2` (centres undefined) gave BoNT-F LC inh -14, BoNT-A LC inh2 -1, FBA Mtb inh 32*, GDH-TPI counter-1 12, Autofluor counter 6189, Anthrax LF inh2 -5, Mtb FBA confirm 41* and GDH-TPI counter-2 38*.
Screening C/C(=N\NC(=O)CSc1ncccn1)c1ccc2c(c1)OCCO2 returned BoNT-F LC inh 0, BoNT-A LC inh2 0, FBA Mtb inh -2, GDH-TPI counter-1 -8, Autofluor counter 5018 and Anthrax LF inh2 4.
CCCC(=O)Nc1nnc(-c2ccc3c(c2)OCO3)s1 was read as BoNT-F LC inh inconclusive, BoNT-A LC inh2 -2, FBA Mtb inh 38*, GDH-TPI counter-1 6, Autofluor counter 3677, Anthrax LF inh2 7, Mtb FBA confirm 115* and GDH-TPI counter-2 103*.
For C=CCCC(=O)N1C[C@H]2CON(C)[C@H]2C[C@H]1c1cccc(N2CCOCC2)c1 the results were BoNT-F LC inh 1, BoNT-A LC inh2 0, FBA Mtb inh 0, GDH-TPI counter-1 -7, Autofluor counter 3913 and Anthrax LF inh2 0.
Screening Cc1cccc2cc(C#N)c(NCCNS(=O)(=O)c3ccccc3)nc12 returned BoNT-F LC inh -6, BoNT-A LC inh2 1, FBA Mtb inh 13, GDH-TPI counter-1 -3, Autofluor counter 4518 and Anthrax LF inh2 -4.
For CN(Cc1ccccc1)S(=O)(=O)c1csc(C(N)=O)c1 the results were BoNT-F LC inh 2, BoNT-A LC inh2 1, FBA Mtb inh 3, GDH-TPI counter-1 3, Autofluor counter 5644 and Anthrax LF inh2 0.
Cc1cc(C)c(C)c(S(=O)(=O)N2CCC(C(=O)NNC(=O)c3ccccc3O)CC2)c1C was read as BoNT-F LC inh -2, BoNT-A LC inh2 -5, FBA Mtb inh 39*, GDH-TPI counter-1 4, Autofluor counter inconclusive, Anthrax LF inh2 0, Mtb FBA confirm 133* and GDH-TPI counter-2 113*.
For COc1ccc(OC)c2c1C(=O)CC2C (centres undefined) the results were BoNT-F LC inh -10, BoNT-A LC inh2 0, FBA Mtb inh 48*, GDH-TPI counter-1 16, Autofluor counter 3690, Anthrax LF inh2 -5, Mtb FBA confirm 15 and GDH-TPI counter-2 7.
Screening O=C(COC(=O)c1cc(S(=O)(=O)N2CCOCC2)c(Cl)cc1Cl)NCc1ccco1 returned BoNT-F LC inh 1, BoNT-A LC inh2 0, FBA Mtb inh 0, GDH-TPI counter-1 -6, Autofluor counter 4417 and Anthrax LF inh2 0.
Screening C=CCn1c(SCC(=O)NC(=O)NCc2ccco2)nc2sc(CC)cc2c1=O returned BoNT-F LC inh 4, BoNT-A LC inh2 0, FBA Mtb inh -4, GDH-TPI counter-1 6, Autofluor counter 4372 and Anthrax LF inh2 -2.
Screening COc1ccc(N(C)S(=O)(=O)c2cccc(C(=O)Nc3cccc(C(=O)NC4CC4)c3)c2)cc1 returned BoNT-F LC inh -7, BoNT-A LC inh2 -2, FBA Mtb inh 1, GDH-TPI counter-1 -7, Autofluor counter inconclusive and Anthrax LF inh2 -3.
Screening O=C1C(=O)N(Cc2cccnc2)C(c2ccccn2)/C1=C(/O)c1ccccc1 (centres undefined) returned BoNT-F LC inh 8, BoNT-A LC inh2 0, FBA Mtb inh -2, GDH-TPI counter-1 14, Autofluor counter 3804 and Anthrax LF inh2 -3.
Screening COc1cc(NC(=O)CCC(=O)O)nc(OC)n1 returned BoNT-F LC inh -2, BoNT-A LC inh2 0, FBA Mtb inh -3, GDH-TPI counter-1 -6, Autofluor counter 10801 and Anthrax LF inh2 -6.
For COc1ccc(OC)c(/C=C/C(=O)N(C)CC(=O)Nc2cc(C)ccc2C)c1 the results were BoNT-F LC inh -11, BoNT-A LC inh2 -1, FBA Mtb inh 29*, GDH-TPI counter-1 7, Autofluor counter 2743, Anthrax LF inh2 -4, Mtb FBA confirm 34* and GDH-TPI counter-2 29*.
For CCC(=O)NC(c1ccco1)c1cc(Cl)c2ccccc2c1O (centres undefined) the results were BoNT-F LC inh 5, BoNT-A LC inh2 0, FBA Mtb inh 30*, GDH-TPI counter-1 12, Autofluor counter 3920, Anthrax LF inh2 -7, Mtb FBA confirm 79* and GDH-TPI counter-2 56*.
For COc1ccc(/C=C(\NC(=O)c2ccco2)C(=O)NC(Cc2ccccc2)C(=O)O)cc1 (centres undefined) the results were BoNT-F LC inh 4, BoNT-A LC inh2 -2, FBA Mtb inh -3, GDH-TPI counter-1 1, Autofluor counter 3821 and Anthrax LF inh2 -6.
For Cc1cccn2c(=O)c3cc(C(=O)NC4CCCCC4)c(=N)n(Cc4ccccc4)c3nc12 the results were BoNT-F LC inh 11, BoNT-A LC inh2 16, FBA Mtb inh 62*, GDH-TPI counter-1 4, Autofluor counter 6527, Anthrax LF inh2 12, Mtb FBA confirm 103* and GDH-TPI counter-2 89*.
`Cc1nn(-c2ccc(F)cc2F)c2c1-c1nc(N3CCCC3)ncc1CC2` gave BoNT-F LC inh -6, BoNT-A LC inh2 inconclusive, FBA Mtb inh 30*, GDH-TPI counter-1 2, Autofluor counter 23757*, Anthrax LF inh2 -1, Mtb FBA confirm active and GDH-TPI counter-2 active.
